Five compounds from the supplement of paper PMC7411054 can be followed below.

What all share (conditions): treatment time: 24 h
Assay [1] deals with A549-ACTB-RAB5A. In words: lowest phenotypically active concentration; higher = less potent. In outline:
(§1)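 Fifteen reporter lines derived from A549, HepG2 and WPMY1 cells by gene editing, carrying BFP for segmentation plus GFP and RFP/FusionRed markers, were exposed to 0.3, 1, 3 or 9 µM for 24 h in four wells each and imaged live. Live-cell features from each well were normalised to solvent control wells. A well set counted as deviating when ≥3 of 4 wells lay beyond the 95th percentile of control Euclidean distances, and as reproducible when the median replicate Pearson correlation exceeded the 95th percentile of non-replicates. Phenotypic activity was assigned only when both criteria were met.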

The subject of assay [2] is A549-CANX-COX4. The assay is described as above. The method, boiled down:
as §1

Assay [3] relates to A549-GM130-SQSTM1. Described as above. In outline:
as §1

Assay [4] concerns A549-TP53BP1-CLTA. The assay is described as above. The method, boiled down:
as §1

The subject of assay [5] is A549-TUBA1B-RELA. The assay is described as above. In outline: as §1
The test system of assay [6] is HepG2-TP53BP1-CLTA. Described as above. The method, boiled down:
as §1

Assay [7] has as its system A549-ACTB-RAB5A. The assay can be described thus: phenotypically active (imaging signature differs from DMSO and reproducible) at any of 0.3-9 uM (binary (1 = active, 0 = inactive)); higher = active. The method, boiled down:
as §1

For assay [8], the system named is A549-CANX-COX4. The description is as above. The method, boiled down:
as §1

Assay [9] deals with A549-GM130-SQSTM1. Described as above. In outline:
as §1

Assay [10] relates to A549-TP53BP1-CLTA. The assay is described as above. In outline: as §1
Assay [11] concerns A549-TUBA1B-RELA. The assay is described as above. In outline:
as §1

Assay [12] deals with HepG2-ACTB-RAB5A. The assay is described as above. In outline:
as §1

Assay [13] deals with HepG2-CANX-COX4. Described as above. The method, boiled down:
as §1

Assay [14] relates to HepG2-GM130-SQSTM1. The assay is described as above. In outline:
as §1

The subject of assay [15] is HepG2-TP53BP1-CLTA. The description is as above. In outline: as §1
Assay [16] deals with HepG2-TUBA1B-RELA. The description is as above. The method, boiled down:
as §1

Assay [17] relates to WPMY1-CANX-COX4. Described as above. In outline: as §1
Assay [18] deals with WPMY1-GM130-SQSTM1. The assay is described as above. In outline: as §1
The test system of assay [19] is WPMY1-TP53BP1-CLTA. The assay is described as above. The method, boiled down: as §1
The test system of assay [20] is WPMY1-TUBA1B-RELA. Described as above. The method, boiled down: as §1

As to `C=CC(=O)N1CCC[C@@H](n2nc(-c3cccc(C(=O)Nc4ccc(C(C)C)c(C)c4)c3)c3c(N)ncnc32)C1`, the “lowest phenotypically active concentration” value in assay [1] is 3 µM; in assay [2] it was 3 µM; in assay [3] it was 3 µM; in assay [4], 3 µM; in assay [5], 1 µM; in assay [6] it was 1 µM. Further, the phenotypically active in assay [7], in [8], in assay [9], in assay [10], in assay [11] and in assay [12] was 1 (active) each time. Also, the phenotypically active in [13], in assay [14], in assay [15], in assay [16], in [17] and in assay [18] was 1 (active) each time. Moreover, the phenotypically active in assay [19] and in [20] was 1 (active) in each case.
As to `O=C1c2c(O)ccc(O)c2C(=O)c2c(NCCNCCO)ccc(NCCNCCO)c21` [mitoxantrone], the “lowest phenotypically active concentration” value in [1], in [2], in assay [3], in assay [4], in [5] and in assay [6] was at most 0.3 µM each time. In addition, the phenotypically active in assay [7], in assay [8], in assay [9], in assay [10], in [11] and in assay [12] was 1 (active) each time. For the same compound, the phenotypically active in [13], in assay [14], in [15], in assay [16], in assay [17] and in [18] was 1 (active) each time. In addition, the phenotypically active in [19] and in assay [20] was 1 (active) in each case.
For the compound `C[C@@H]1COCCN1c1cc(C2(S(C)(=O)=O)CC2)nc(-c2cccc3[nH]ccc23)n1`, the “lowest phenotypically active concentration” value was at most 0.3 µM in [1]; 1 µM in assay [2]; at most 0.3 µM in assay [3]; at most 0.3 µM in assay [4]; 1 µM in assay [5]; 1 µM in [6]. The phenotypically active in assay [7], in assay [8], in [9], in assay [10], in assay [11] and in assay [12] was 1 (active) throughout. The phenotypically active in assay [13], in assay [14], in assay [15], in assay [16], in assay [17] and in assay [18] was 1 (active) in each case. Further, the phenotypically active in [19] and in assay [20] was 1 (active) throughout.
For `CN1CCN(c2ccc(OC(F)(F)F)c(Nc3ncc4c(n3)-c3c(c(C(N)=O)nn3CCO)CC4)c2)CC1`, the “lowest phenotypically active concentration” value in [1], in [2], in [3], in [4], in assay [5] and in assay [6] was at most 0.3 µM in each case. In addition, the phenotypically active in assay [7], in [8], in assay [9], in assay [10], in assay [11] and in assay [12] was 1 (active) in each case. Also, the phenotypically active in assay [13], in [14], in [15], in assay [16], in assay [17] and in assay [18] was 1 (active) in each case. The phenotypically active in [19] and in assay [20] was 1 (active) throughout.
Turning to `CCC1=C[C@@H]2CN(C1)Cc1c([nH]c3ccccc13)[C@@](C(=O)OC)(c1cc3c(cc1OC)N(C)[C@H]1[C@@](O)(C(=O)OC)[C@H](OC(C)=O)[C@]4(CC)C=CCN5CC[C@]31[C@@H]54)C2` [vinorelbine], the “lowest phenotypically active concentration” value in assay [1], in assay [2], in [3], in assay [4], in assay [5] and in assay [6] was at most 0.3 µM in each case. The phenotypically active in assay [7], in assay [8], in [9], in assay [10], in [11] and in assay [12] was 1 (active) each time. The phenotypically active in assay [13], in [14], in assay [15], in assay [16], in assay [17] and in assay [18] was 1 (active) each time. The phenotypically active in assay [19] and in assay [20] was 1 (active) throughout.
